# From the supplement of paper PMC8728848
# This excerpt belongs to a sample that is enriched for the strongest signals.
# B1: NKp30 (Homo sapiens), O14931 (protein)
# chain: MAWMLLLILIMVHPGSCALWVSQPPEIRTLEGSSAFLPCSFNASQGRLAIGSVTWFRDEVVPGKEVRNGTPERFGRLAPLASSRFLHDHQAELHIRDVRGHDASIYVCRVEVLGLGVGTGNGTRLVVRKEHPQLGAGTHADPEAPEAEGAPSVFLFPPKPKDTLMISRTPEVTCVVVDVSHEDPEVKFNWYVDGVEVHNAKTPREEQYNSTYRVVSVLTVLHQDWLNGKEYKCKVSNKALPAPIEKTISKAKGQPREPQVYTLPPSRDELTKNQVSLTCLVKGFYPSDIAVEWESNGQPENNYKTTPPVLDSDGSFFLYSKLTVDKSRWQQGNVFSCSVMHEALHNHYTQKSLSLSPGK
# Experiments:
# Assay in all cases: glycan array binding signal (z-score within array); higher = stronger binding
# Conditions in all cases: glycan notation: IUPAC condensed, linker removed
# Fuc(a1-2)Gal(b1-4)Glc = target: Fuc(a1-2)Gal(b1-4)Glc
# How it was run: (§1)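 Columns mapping to the same glycan were averaged after glycan names were converted to IUPAC-condensed notation. The data come from 3228 arrays in the Consortium for Functional Glycomics database, limited to those with an available protein sequence. Binding is reported as a within-array Z-score averaged across arrays of one protein sequence and across linkers.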
# [1] = target: Fuc(a1-2)Gal(b1-4)[Fuc(a1-3)]GlcNAc
# How it was run: as §1
# Fuc(a1-2)[Gal(a1-3)]Gal = target: Fuc(a1-2)[Gal(a1-3)]Gal
# How it was run: as §1
# [2] = target: Fuc(a1-2)[GalNAc(a1-3)]Gal(b1-4)[Fuc(a1-3)]GlcNAc
# How it was run: as §1
# [3] = target: Fuc(a1-2)[GalNAc(a1-4)]Gal(b1-4)GlcNAc
# How it was run: as §1
# Fuc(a1-3)GlcNAc = target: Fuc(a1-3)GlcNAc
# How it was run: as §1
# Gal(a1-2)Gal = target: Gal(a1-2)Gal
# How it was run: as §1
# Gal(a1-3)Gal = target: Gal(a1-3)Gal
# How it was run: as §1
# Gal(a1-3)Gal(b1-4)Glc = target: Gal(a1-3)Gal(b1-4)Glc
# How it was run: as §1
# Gal(a1-6)Glc = target: Gal(a1-6)Glc
# How it was run: as §1
# [4] = target: Gal(b1-3)GalNAc(b1-4)[Neu5Ac(a2-3)]Gal(b1-4)Glc
# How it was run: as §1
# [5] = target: Gal(b1-3)[Neu5Ac(b2-6)]GalNAc
# How it was run: as §1
# [6] = target: Gal(b1-4)GalNAc(a1-3)[Fuc(a1-2)]Gal(b1-4)GlcNAc
# How it was run: as §1
# [7] = target: Gal(b1-4)GlcNAc(b1-3)Gal(b1-4)GlcNAc(b1-3)Gal(b1-4)GlcNAc
# How it was run: as §1
# [8] = target: Gal(b1-4)GlcNAc(b1-3)[Gal(b1-4)GlcNAc(b1-6)]Gal(b1-4)GlcNAc
# How it was run: as §1
# Gal3S(b1-3)GalNAc = target: Gal3S(b1-3)GalNAc
# How it was run: as §1
# Gal3S(b1-4)Glc = target: Gal3S(b1-4)Glc
# How it was run: as §1
# Gal3S(b1-4)GlcNAc6S = target: Gal3S(b1-4)GlcNAc6S
# How it was run: as §1
# GalNAc(b1-3)GalNAc = target: GalNAc(b1-3)GalNAc
# How it was run: as §1
# Glc(a1-4)Glc = target: Glc(a1-4)Glc
# How it was run: as §1
# GlcNAc(b1-3)Man = target: GlcNAc(b1-3)Man
# How it was run: as §1
# GlcNAc(b1-4)GlcNAc = target: GlcNAc(b1-4)GlcNAc
# How it was run: as §1
# Kdn(a2-3)Gal(b1-4)GlcNAc = target: Kdn(a2-3)Gal(b1-4)GlcNAc
# How it was run: as §1
# [9] = target: Man(a1-2)Man(a1-6)[Man(a1-3)]Man(a1-6)[Man(a1-2)Man(a1-2)Man(a1-3)]Man
# How it was run: as §1
# [10] = target: Man(a1-2)Man(a1-6)[Man(a1-3)]Man(a1-6)[Man(a1-2)Man(a1-2)Man(a1-3)]Man(b1-4)GlcNAc(b1-4)GlcNAc
# How it was run: as §1
# [11] = target: Neu5Ac(a2-3)Gal(b1-4)[Fuc(a1-3)]GlcNAc(b1-3)Gal(b1-4)[Fuc(a1-3)]GlcNAc(b1-3)Gal(b1-4)[Fuc(a1-3)]GlcNAc
# How it was run: as §1
# [12] = target: Neu5Ac(a2-6)Gal(b1-4)GlcNAc(b1-3)Gal(b1-4)[Fuc(a1-3)]GlcNAc(b1-3)Gal(b1-4)[Fuc(a1-3)]GlcNAc
# How it was run: as §1
# [13] = target: Neu5Ac(a2-8)Neu5Ac(a2-8)Neu5Ac(a2-3)[GalNAc(b1-4)]Gal(b1-4)Glc
# How it was run: as §1
# [14] = target: Neu5Ac9Ac(a2-6)Gal(b1-4)GlcNAc
# How it was run: as §1
binder,measurement,setting,value
B1,glycan array binding signal (z-score),Fuc(a1-2)Gal(b1-4)Glc,-0.091
same,glycan array binding signal (z-score),[1],0.195
same,glycan array binding signal (z-score),Fuc(a1-2)[Gal(a1-3)]Gal,0.375
same,glycan array binding signal (z-score),[2],0.416
same,glycan array binding signal (z-score),[3],-0.379
same,glycan array binding signal (z-score),Fuc(a1-3)GlcNAc,13.9
same,glycan array binding signal (z-score),Gal(a1-2)Gal,1.41
same,glycan array binding signal (z-score),Gal(a1-3)Gal,1.89
same,glycan array binding signal (z-score),Gal(a1-3)Gal(b1-4)Glc,2.48
same,glycan array binding signal (z-score),Gal(a1-6)Glc,6.49
same,glycan array binding signal (z-score),[4],-0.671
same,glycan array binding signal (z-score),[5],-0.317
same,glycan array binding signal (z-score),[6],0.071
same,glycan array binding signal (z-score),[7],-0.44
same,glycan array binding signal (z-score),[8],0.041
same,glycan array binding signal (z-score),Gal3S(b1-3)GalNAc,-0.265
same,glycan array binding signal (z-score),Gal3S(b1-4)Glc,-0.02
same,glycan array binding signal (z-score),Gal3S(b1-4)GlcNAc6S,-0.253
same,glycan array binding signal (z-score),GalNAc(b1-3)GalNAc,1.68
same,glycan array binding signal (z-score),Glc(a1-4)Glc,0.053
same,glycan array binding signal (z-score),GlcNAc(b1-3)Man,-0.416
same,glycan array binding signal (z-score),GlcNAc(b1-4)GlcNAc,0.115
same,glycan array binding signal (z-score),Kdn(a2-3)Gal(b1-4)GlcNAc,-0.251
same,glycan array binding signal (z-score),[9],-0.314
same,glycan array binding signal (z-score),[10],-0.41
same,glycan array binding signal (z-score),[11],-0.204
same,glycan array binding signal (z-score),[12],-0.38
same,glycan array binding signal (z-score),[13],-0.221
same,glycan array binding signal (z-score),[14],0.048
